According to PubChem BioAssay (NCI):
Compounds without any hit were thinned out: in the full panel of roughly 79,000, 15% have a hit. A number with no mark means an inactive call. The source made the active and inactive calls. Cut-off read from the data, not from the text of the source: active = growth inhibition above about 70%; inactive = the rest.

Assays:
[1] = NCI Yeast Anticancer Drug Screen. Data for the rad52 strain (AID 147);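 note: 0% = growth of vehicle-treated control cultures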; details: S. cerevisiae rad52 mutant growth inhibition, stronger effect = higher value
Method in brief: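 Yeast strain carrying a DNA damage repair alteration was exposed to test compounds. Growth inhibition was measured relative to vehicle-treated controls.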

[2] = NCI Yeast Anticancer Drug Screen. Data for the wt1 strain (AID 149);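 note: 0% = growth of vehicle-treated wt1 cultures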; details: S. cerevisiae wt1 strain (SPY 50644) growth inhibition, stronger effect = higher value
Method in brief: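 Readout: yeast growth inhibition, normalised to vehicle controls, in the wt1 strain exposed to test compounds.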

[3] = NCI Yeast Anticancer Drug Screen. Data for the rad50EPP+ strain (AID 151);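 note: 0% = growth of vehicle-treated control cultures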; details: S. cerevisiae rad50 mutant strain, stronger effect = higher value
Method in brief: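 Yeast strain carrying rad50 alteration (rad50EPP+) exposed to compounds; growth inhibition measured relative to vehicle-treated controls.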

[4] = NCI Yeast Anticancer Drug Screen. Data for the mgt1 strain (AID 153); details: S. cerevisiae mgt1 mutant growth inhibition, stronger effect = higher value
Method in brief: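 Yeast mgt1 strain (DNA repair/cell-cycle alteration panel) exposed to compounds; growth inhibition measured relative to vehicle-treated controls.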

[5] = NCI Yeast Anticancer Drug Screen. Data for the rad50 strain (AID 155);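 note: 0% = growth of vehicle-only cultures of the same strain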; details: S. cerevisiae rad50 strain growth inhibition, stronger effect = higher value
Method in brief: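 Compounds were tested on a yeast strain with an engineered DNA damage repair alteration; the reported value is growth inhibition normalised to vehicle treatment.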

[6] = NCI Yeast Anticancer Drug Screen. Data for the mec2-1 strain (AID 157); details: S. cerevisiae mec2-1 strain, stronger effect = higher value
Method in brief: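 mec2-1 yeast strain, carrying an alteration in DNA damage repair or cell cycle control, was exposed to compounds; growth inhibition was measured relative to vehicle-treated controls.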

[7] = NCI Yeast Anticancer Drug Screen. Data for the rad14 strain (AID 159);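 note: 0% = growth of vehicle-treated control cultures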; details: S. cerevisiae rad14 strain growth inhibition, stronger effect = higher value
Method in brief: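 Compound-treated yeast with a defined DNA-repair lesion; growth inhibition normalised to vehicle-treated cultures.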

[8] = NCI Yeast Anticancer Drug Screen. Data for the sgs1 mgt1 strain (AID 161);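 note: 0% = growth of cultures given vehicle only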; details: S. cerevisiae sgs1 mgt1 strain, stronger effect = higher value
Method in brief: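 Compounds are added to genetically altered yeast, and growth is compared with cultures given vehicle alone to give percent inhibition.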

[9] = NCI Yeast Anticancer Drug Screen. Data for the CLN2oe strain (AID 163);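 note: 0% = growth of vehicle-only control cultures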; details: S. cerevisiae CLN2oe strain, stronger effect = higher value
Method in brief: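 Yeast cells carrying a defined cell-cycle control alteration were exposed to test compounds. Growth inhibition was scored against vehicle-treated control cultures.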

[10] = NCI Yeast Anticancer Drug Screen. Data for the cln2 rad14 strain (AID 165);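 note: 0% = growth equal to vehicle treated cultures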; details: S. cerevisiae cln2 rad14 strain, stronger effect = higher value
Method in brief: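 Yeast carrying cln2 and rad14 alterations (cell cycle control and DNA damage repair) were exposed to compounds. Growth inhibition was measured against vehicle-treated controls.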

[11] = NCI Yeast Anticancer Drug Screen. Data for the bub3 strain (AID 167); details: S. cerevisiae bub3 mutant strain, stronger effect = higher value
Method in brief: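 Growth of a checkpoint-deficient yeast mutant is measured after compound exposure. Values represent inhibition relative to vehicle.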

[12] = NCI Yeast Anticancer Drug Screen. Data for the wt2 strain (AID 169);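 note: 0% = growth of vehicle-treated yeast cultures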; details: S. cerevisiae wt2 strain growth inhibition, stronger effect = higher value
Method in brief: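 Yeast cells were exposed to test compounds, and growth inhibition was measured relative to vehicle-treated controls.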

[13] = NCI Yeast Anticancer Drug Screen. Data for the mlh1 strain (AID 171);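 note: 0% = growth of vehicle-treated control cultures of the same strain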; details: S. cerevisiae mlh1 strain growth inhibition, stronger effect = higher value
Method in brief: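 Yeast carrying a defined genetic alteration in DNA damage repair or cell cycle control were exposed to test compounds. Growth inhibition was measured relative to vehicle-treated controls.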

[14] = NCI Yeast Anticancer Drug Screen. Data for the sgs1 strain (AID 173);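 note: 0% = growth of vehicle-only control cultures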; details: S. cerevisiae sgs1 mutant, stronger effect = higher value
Method in brief: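 Yeast mutant strains carrying defined defects in DNA damage repair or cell cycle control were exposed to test compounds. Growth inhibition was scored against vehicle-treated controls.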

[15] = NCI Yeast Anticancer Drug Screen. Data for the mlh1 rad18 strain (AID 175); details: S. cerevisiae mlh1 rad18 strain growth inhibition, stronger effect = higher value
Method in brief: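 Growth inhibition of the yeast strain was measured after compound exposure and expressed relative to vehicle-treated controls. The strain carries defined defects in DNA damage repair.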

[16] = NCI Yeast Anticancer Drug Screen. Data for the rad18 strain (AID 177); details: S. cerevisiae rad18 mutant growth inhibition, stronger effect = higher value
Method in brief: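 Yeast carrying a defined DNA damage repair alteration were exposed to compounds. Growth inhibition was expressed relative to vehicle-treated controls.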

[17] = at 5.0 µM (retest, dose inferred, filed as 0.5)
[18] = at 50.0 µM (retest, dose inferred, filed as 5.0)

C/C(=N\NC(=S)SCc1ccccc1)c1ccccn1
growth inhibition ([1]; at 1.2 µM): 15%
growth inhibition ([1]; at 3.7 µM): 13%
growth inhibition ([1]; at 11.0 µM): 60%
growth inhibition ([1]; at 33.0 µM): 93% (active)
growth inhibition ([1]; at 100.0 µM): 91% (active)
growth inhibition ([2]; at 1.2 µM): -13%
growth inhibition ([2]; at 3.7 µM): -15%
growth inhibition ([2]; at 11.0 µM): 58%
growth inhibition ([2]; at 33.0 µM): 95% (active)
growth inhibition ([2]; at 100.0 µM): 94% (active)
growth inhibition ([3]; at 1.2 µM): 40%
growth inhibition ([3]; at 3.7 µM): 47%
growth inhibition ([3]; at 11.0 µM): 78% (active)
growth inhibition ([3]; at 33.0 µM): 95% (active)
growth inhibition ([3]; at 100.0 µM): 92% (active)
growth inhibition ([4]; at 1.2 µM): 13%
growth inhibition ([4]; at 3.7 µM): 24%
growth inhibition ([4]; at 11.0 µM): 83% (active)
growth inhibition ([4]; at 33.0 µM): 96% (active)
growth inhibition ([4]; at 100.0 µM): 92% (active)
growth inhibition ([5]; at 1.2 µM): 17%
growth inhibition ([5]; at 3.7 µM): 22%
growth inhibition [5, 17]: 8%
growth inhibition ([5]; at 11.0 µM): 69%
growth inhibition ([5]; at 33.0 µM): 95% (active)
growth inhibition [5, 18]: 0%
growth inhibition ([5]; at 50.0 µM): 88% (active)
growth inhibition ([5]; at 100.0 µM): 92% (active)
growth inhibition ([6]; at 1.2 µM): 38%
growth inhibition ([6]; at 3.7 µM): 51%
growth inhibition [6, 17]: -5%
growth inhibition ([6]; at 11.0 µM): 92% (active)
growth inhibition ([6]; at 33.0 µM): 96% (active)
growth inhibition [6, 18]: 96% (active)
growth inhibition ([6]; at 50.0 µM): 90.2% (active)
growth inhibition ([6]; at 100.0 µM): 92% (active)
growth inhibition ([7]; at 1.2 µM): -10%
growth inhibition ([7]; at 3.7 µM): -4%
growth inhibition ([7]; at 11.0 µM): 31%
growth inhibition ([7]; at 33.0 µM): 94% (active)
growth inhibition ([7]; at 100.0 µM): 92% (active)
growth inhibition [8, 17]: -1%
growth inhibition [8, 18]: 95% (active)
growth inhibition ([8]; at 50.0 µM): 86.2% (active)
growth inhibition ([9]; at 1.2 µM): 2%
growth inhibition ([9]; at 3.7 µM): 2%
growth inhibition ([9]; at 11.0 µM): 60%
growth inhibition ([9]; at 33.0 µM): 96% (active)
growth inhibition ([9]; at 100.0 µM): 89% (active)
growth inhibition [10, 17]: 3%
growth inhibition [10, 18]: 95% (active)
growth inhibition ([10]; at 50.0 µM): 86.1% (active)
growth inhibition ([11]; at 1.2 µM): 3%
growth inhibition ([11]; at 3.7 µM): 20%
growth inhibition [11, 17]: 30%
growth inhibition ([11]; at 11.0 µM): 82% (active)
growth inhibition ([11]; at 33.0 µM): 95% (active)
growth inhibition [11, 18]: 95% (active)
growth inhibition ([11]; at 50.0 µM): 87% (active)
growth inhibition ([11]; at 100.0 µM): 91% (active)
growth inhibition ([12]; at 1.2 µM): -36%
growth inhibition ([12]; at 3.7 µM): -25%
growth inhibition ([12]; at 11.0 µM): 72% (active)
growth inhibition ([12]; at 33.0 µM): 95% (active)
growth inhibition ([12]; at 100.0 µM): 92% (active)
growth inhibition ([13]; at 1.2 µM): 13%
growth inhibition ([13]; at 3.7 µM): 24%
growth inhibition ([13]; at 11.0 µM): 83% (active)
growth inhibition ([13]; at 33.0 µM): 96% (active)
growth inhibition ([13]; at 100.0 µM): 92% (active)
growth inhibition ([14]; at 1.2 µM): 37%
growth inhibition ([14]; at 3.7 µM): 46%
growth inhibition ([14]; at 11.0 µM): 78% (active)
growth inhibition ([14]; at 33.0 µM): 97% (active)
growth inhibition ([14]; at 100.0 µM): 94% (active)
growth inhibition [15, 17]: -12%
growth inhibition [15, 18]: 95% (active)
growth inhibition ([15]; at 50.0 µM): 87.5% (active)
growth inhibition ([16]; at 1.2 µM): 39%
growth inhibition ([16]; at 3.7 µM): 53%
growth inhibition ([16]; at 11.0 µM): 80% (active)
growth inhibition ([16]; at 33.0 µM): 96% (active)
growth inhibition ([16]; at 100.0 µM): 91% (active)
